Potency and activity change, negative = cytotoxicity data for 40 compounds are collected here from PubChem BioAssay (Tox21).

Records with an inconclusive call do not appear. Entries that show only a call come without a potency. Values without a mark were called inactive. Calls of active or inactive are those of the source. The call rests on the fitted dose curve; in most records, active means well fitted cell-killing curve with a large enough effect in the repeat runs; inconclusive means weak or mixed curves, or effect the other way; inactive means flat fitted curve, though single readings scatter.

The assay in a line: cAMP Responsive Elements (CRE) small molecule agonists, cell-based qHTS assay: qHTS cell viability counter screen (AID 2060914). Further: nearly all actives have a fitted effect of over 50% in size. The settings on record: CRE-bla HEK293T viability, CellTiter-Glo luminescence, 5 h; series mostly up to 92.4 µM. From the text: National Center for Advancing Translational Sciences [NCATS]
Division of Preclinical Innovation [DPI]
U.S. Environmental Protection Agency [EPA]
National Institutes of Environmental Health Sciences [NIEHS]
National Toxicology Program [NTP]
U.S. Food and Drug Administration [FDA]
CREB (cyclic-AMP Responsive Element Binding Protein) is a cellular transcription factor. It binds to certain DNA sequences called cAMP Responsive Elements (CRE) and regulates the transcription of the genes. […] This cell line can be used to find agonists/antagonists of the cyclic AMP signaling pathway. The activation of the report gene under culture conditions can be detected by fluorescence intensity. This cell line has been used to screen the Tox21 10K compound library to identify agonists that induce oxidative stress. The cytotoxicity of the Tox21 compound library against the CRE-bla cell line was tested in parallel by measuring the cell viability using CellTiter-Glo assay (Promega, Madison, WI) in the same wells.
Tox21 Assay Protocol Summary:
CRE-bla Hek 293T cells were suspended in assay medium (DMEM containing 10% dialyzed FBS, 0.1 mM NEAA, 1 mM sodium pyruvate and 25 mM HEPES) and dispensed at 2,000 cells/5 uL /well into 1536-well black wall/clear bottom plates using a Multidrop Combi (ThermoFisher Scientific, Waltham, MA) dispenser. After the assay plates were incubated at 37 C/5% CO2 for 18 hrs, 23 nL of compounds dissolved in DMSO, positive controls or DMSO only was transferred to the assay plate by a pintool workstation (Kalypsys, San Diego, CA). After the plates were incubated at 37 C/5% CO2 for 3 hrs, 1 uL of LiveBLAzer B/G FRET substrate (Invitrogen, Carlsbad, CA) was added to each well using Bioraptr Flying Reagent Dispenser (FRD, Aurora Discovery, San Diego, CA). The plates were incubated at room temperature for 2 h, then fluorescence intensities were measured using an Envision plate reader (PerkinElmer, Shelton, CT) at Excitation 405nm, Emission 460nm and 530nm. The % activity was determined from the ratio of 460nm/530nm. For cell viability readout that measures cytotoxicity, 4 uL /well of CellTiter-Glo reagent was added into the assay plates using Bioraptr FRD. After 30 min incubation at room temperature, the luminescence intensity in the assay plates was measured using a ViewLux (PerkinElmer, Shelton, CT) plate reader.
`C[Si](C)O[Si](C)C`: the Potency entry is “inactive”.

Turning to `COc1c2occc2cc2ccc(=O)oc12`, the Potency entry is “inactive”.

With `CCOC(=O)COC(=O)c1cc(Oc2ccc(C(F)(F)F)cc2Cl)ccc1[N+](=O)[O-]`, the Potency result is “inactive”. Same read-out and setting: with `O=c1[nH]cc(F)c(=O)[nH]1` the entry was “inactive”. With `Brc1c2ccccc2c(Br)c2ccccc12`, the activity change, negative = cytotoxicity is -1.97% [at 8.39 µM]. As to `CC(=O)NC(Cc1ccccc1)C(=O)O` (stereo not given), the Potency entry is “inactive”. Still for that read-out and setting: the value for `CN1C(=O)c2ccccc2C1=O` was “inactive”; that for `CC(C)C(OC(=O)c1ccccc1)C(C)(C)COC(=O)c1ccccc1` (stereo not given) was “inactive”. Same read-out and setting: with `CCCCCCC(C)O` (stereo not given) the entry was “inactive”; with `COc1cc(O)cc(O)c1`, “inactive”. Turning to `CCCCN(CCCC)CCC(O)c1cc2c(Cl)cc(Cl)cc2c2cc(C(F)(F)F)ccc12` (stereo not given), the Potency result was “inactive”. The same measure, in the same setting: with `OCCOCCOCCOCCO` the entry was “inactive”; with `CC(=O)OCC(C)OC(C)=O` (stereo not given), “inactive”; with `C=C(C)C(=O)OCC(C)C`, “inactive”. Still for that read-out and setting: the value for `Cc1cccc(Nc2cc(Cl)nc(SCC(=O)O)n2)c1C` was “inactive”; that for `O=C(O)c1cccnc1C(=O)O` was “inactive”; that for `CC(C)CCOC(=O)c1ccc(N(C)C)cc1` was “inactive”. On the same count and under the same terms, the value for `C[Si](C)O[Si](C)(C)O[Si](C)(C)O[Si](C)C` was “inactive”. For the compound `CN1CCN(N)CC1`, the Potency entry is “inactive”. Still for that read-out and setting: the value for `O=C1c2ccccc2C(=O)N1SC1CCCCC1` was “inactive”; that for `Cc1ccccc1C(OCCN(C)C)c1ccccc1` (stereo not given) was “inactive”. The same measure, in the same setting: the value for `O=C(O)c1ccc(OCCN2CCCCC2)cc1` was “inactive”. Same read-out and setting: with `NS(=O)(=O)c1cc2c(cc1Cl)CN(C1CCCCC1)C2=O` the entry was “inactive”; with `CC(C)NCC(O)COc1ccc(COCCOC(C)C)cc1` (stereo not given), “inactive”. With `Oc1c(Cl)cc(Cl)c(Cl)c1Cl`, the Potency result is “inactive”. As to `CNCCC(Oc1ccccc1OC)c1ccccc1` (stereo not given), the Potency entry was “inactive”. Same read-out and setting: with `CCCCCCCCCCCCCCO` the entry was “inactive”; with `COC(C)=O`, “inactive”. Still for that read-out and setting: the value for `Oc1cccc(Nc2ccccc2)c1` was “inactive”; that for `CCCCC(CC)(CO)CO` was “inactive”; that for `Nc1cccc(S(=O)(=O)O)c1` was “inactive”. `O=C1OC(=O)c2ccc3c4c(ccc1c24)C(=O)OC3=O`: the Potency result was “inactive”. In the case of `CC(C)CCCCCCOC(=O)c1ccc(C(=O)OCCCCCCC(C)C)c(C(=O)OCCCCCCC(C)C)c1`, the Potency entry was “inactive”. Turning to `CCCCOC(=O)C(=O)OCCCC`, the Potency result was “inactive”.

Take `O=C1CCCCCCCCCCCCCCO1`: the Potency entry was “inactive”.

On to `CN(C)CCOCCN(C)C`, for which the Potency result was “inactive”. Consider `CC(C)N(c1ccccc1)C(C)C`, for which the Potency result was “inactive”. The same measure, in the same setting: the value for `COc1nccnc1CC(C)C` was “inactive”. In the case of `CC(Oc1cc(Cl)ccc1Cl)C(=O)O` (stereo not given), the Potency entry is “inactive”. On to `Cc1cc(CCC(=O)OCCOCCOCCOC(=O)CCc2cc(C)c(O)c(C(C)(C)C)c2)cc(C(C)(C)C)c1O`, for which the Potency result is “inactive”.
